Laboratory results taken from PubChem BioAssay AID488969 (Vanderbilt High Throughput Screening Facility, 2010).
Whole data set: some 110,000 compounds, median “z-score” near -0.1, cut for the highest 2% near 2. Only a selection was taken, and the highest values are over-represented in it overall. Calls of active or inactive are those of the source.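 How the source made its calls: active means z-score in the third read window above 3 or below -3; inactive means the rest.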

molecular target: Metabotropic glutamate receptor 8 (Rattus norvegicus) (UniProt P70579); assay: rat mGluR8 modulators via GIRK flux, primary screen, cell-based, thallium flux, HTS (AID 488969); details: HEK293 rat mGluR8, GIRK (G protein-gated inwardly rectifying potassium channel) thallium flux, FluoZin2; at 10 µM; stronger effect = higher value; submaximal glutamate (EC20) added with thallium
Sequence (P70579 whole entry, looked up): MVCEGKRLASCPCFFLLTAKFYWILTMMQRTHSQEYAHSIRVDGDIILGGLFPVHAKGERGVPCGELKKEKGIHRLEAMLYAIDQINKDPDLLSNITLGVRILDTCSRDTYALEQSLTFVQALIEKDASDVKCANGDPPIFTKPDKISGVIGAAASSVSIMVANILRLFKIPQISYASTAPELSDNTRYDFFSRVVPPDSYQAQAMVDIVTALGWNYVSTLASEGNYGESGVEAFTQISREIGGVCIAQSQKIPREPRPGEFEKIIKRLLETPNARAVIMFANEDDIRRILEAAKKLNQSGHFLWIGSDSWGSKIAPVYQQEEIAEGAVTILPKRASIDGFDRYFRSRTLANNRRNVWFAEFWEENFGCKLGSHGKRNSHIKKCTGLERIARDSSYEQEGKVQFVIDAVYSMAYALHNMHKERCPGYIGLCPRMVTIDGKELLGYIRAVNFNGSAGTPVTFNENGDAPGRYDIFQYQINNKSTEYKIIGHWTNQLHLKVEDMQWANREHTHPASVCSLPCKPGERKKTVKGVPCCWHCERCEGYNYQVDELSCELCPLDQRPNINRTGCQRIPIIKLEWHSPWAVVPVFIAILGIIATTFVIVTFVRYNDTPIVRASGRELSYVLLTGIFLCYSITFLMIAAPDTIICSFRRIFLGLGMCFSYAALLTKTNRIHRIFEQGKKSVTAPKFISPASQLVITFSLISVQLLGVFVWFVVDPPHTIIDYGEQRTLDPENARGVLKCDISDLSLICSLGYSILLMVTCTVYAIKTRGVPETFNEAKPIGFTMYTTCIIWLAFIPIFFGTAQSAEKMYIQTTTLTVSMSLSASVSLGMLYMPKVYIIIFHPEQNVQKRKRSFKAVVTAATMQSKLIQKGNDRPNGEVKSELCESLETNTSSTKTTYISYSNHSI

Compared with `Cc1ccc(O)c(C(=O)/C=C/c2ccc3c(c2)OCCCO3)c1`, `O=C(NC(=S)Nc1cccc(Cl)c1N1CCCCC1)c1ccc2c(c1)OCCO2` is lower in z-score: 0.653 for the first, 0.413 for the second.

Going from `CC(=O)NC1=NN(C(C)=O)C(C)(CS(=O)(=O)c2ccc(C)c(C)c2)S1` (configuration not stated) to `Cc1ccc(C)c(NS(=O)(=O)c2c(C)ccc3nsnc23)c1`, the z-score falls from -0.323 to -0.891.

First: COc1ccc(CN(C(=O)c2ccco2)c2ccc(Br)cc2)cc1OC
Second: COc1ccc(C(C(=O)NC(C)(C)C)N(C(=O)CNC(=O)c2cccs2)c2ccc(C(C)C)cc2)cc1OC (configuration not stated)
The z-score of the first is lower: -0.544 for the first, -0.16 for the second.

First: CCOC(=O)c1sc(C)c2c(=O)n(CC)nnc12
Second: CCn1cc(C(=O)OCC(=O)c2cc(C)n(-c3ccccc3F)c2C)c(=O)c2ccc(C)nc21
The z-score of the first is higher: 0.154 for the first, -0.711 for the second.

First: Cc1ccc(NC(=S)NNC(=O)c2cn(C)nc2C)cc1
Second: Cc1ccc(NC(=O)c2ccc(CSc3nnnn3C)cc2)cc1
The z-score of the first is higher: 0.188 for the first, -0.174 for the second.

Going from `CC(=O)c1c(N)[nH]c(-c2ccccc2)nc1=S` to `CC(=O)c1c(N2CCN(C)CC2)[nH]c(-c2ccccc2)nc1=S`, the z-score falls from 1.28 to 0.167.

First: CSc1nc(-c2ccccc2)nc(N)c1C(C)=O
Second: CSc1nc(-c2ccccc2)nc(SC)c1C(C)=O
The z-score of the first is higher: -0.0854 for the first, -0.493 for the second.

Going from `S=C(NC12CC3CC(CC(C3)C1)C2)N1CCCC1` to `CCC(=O)NC(=S)Nc1cccc(Cl)c1N1CCCCC1`, the z-score rises from -0.0857 to 0.315.

Compared with `N#C/C(=C(/O)COC(=O)Cc1c[nH]c2ccccc12)c1nc2ccccc2[nH]1`, `O=C(O)COc1ccc(/C=N/n2c(COc3ccccc3)nc3ccccc3c2=O)cc1` is higher in z-score: -0.819 for the first, -0.124 for the second.

Going from `Cc1ccc2c(c1)NC(=O)C(CC(=O)NCCCN1CCCC1)O2` (configuration not stated) to `Cc1ccccc1-c1nc(CN2CCC(C(=O)NCCCN3CCCC3)CC2)c(C)o1`, the z-score rises from 0.515 to 2.76.

Compared with `CCSc1nc(N)c(C#N)c(-c2ccco2)c1C#N`, `COC(=O)CSc1nc(N)c(C#N)c(-c2ccco2)c1C#N` is higher in z-score: -0.377 for the first, -0.328 for the second.

Going from `COc1ccc(Oc2coc3cc(OC(=O)N4CCOCC4)ccc3c2=O)cc1` to `O=C(Cc1ccc(Cl)cc1)NC(=S)Nc1ccccc1N1CCOCC1`, the z-score rises from -0.0315 to 0.883.

Compared with `Cc1cccc(Nc2nnc(SCC3CCCCO3)s2)c1C` (configuration not stated), `Cc1ccccc1-c1nc(CN2CCC(C(=O)NCC3CCCO3)CC2)c(C)o1` (configuration not stated) is lower in z-score: -0.0272 for the first, -0.924 for the second.

Compared with `COc1cccc(N(C(=O)Cn2nnc(-c3ccc(C)o3)n2)C(C(=O)NC(C)(C)C)c2cccs2)c1` (configuration not stated), `COc1ccc(-n2c(N)c(C(=O)NCc3cccnc3)sc2=S)cc1` is higher in z-score: 0.439 for the first, 0.463 for the second.

First: CCCC(=O)NC(=S)Nc1cccc(Cl)c1N1CCCCC1
Second: O=C(NC(=S)Nc1cccc(Cl)c1N1CCCCC1)c1cccs1
The z-score of the first is lower: 0.12 for the first, 2.55 for the second.

Going from `O=C(NC(=S)Nc1ccccc1N1CCCCC1)c1cccs1` to `CC1CCN(c2ccccc2NC(=S)NC(=O)c2cccs2)CC1`, the z-score rises from -0.0387 to 1.61.

Going from `O=C(Nc1ccccc1N1CCCCC1)c1ccco1` to `O=C(Nc1ccccc1N1CCCC1)c1ccco1`, the z-score rises from -0.657 to -0.0103.

Compared with `O=C(Nc1ccc(N2CCOCC2)cc1N1CCOCC1)c1cccs1`, `O=C(Nc1ccccc1N1CCOCC1)c1cccs1` is higher in z-score: -0.508 for the first, 0.511 for the second.

First: CS(=O)(=O)N1CCN(c2ccccc2NC(=O)c2ccco2)CC1
Second: COc1ccccc1N1CCN(S(=O)(=O)c2cccc3nsnc23)CC1
The z-score of the first is higher: -0.175 for the first, -0.393 for the second.

Compared with `Cc1nc(NNC(=O)c2ccc(Cl)cc2Cl)cc(-c2ccccc2)n1`, `c1ccc(CCNc2nc(-c3cccnc3)cs2)cc1` is lower in z-score: 0.141 for the first, -0.023 for the second.

First: CCCOC(=O)c1ccc(OCC(O)CN2C(=O)NC(C)(C)C2=O)cc1 (configuration not stated)
Second: Cc1ccc(OCC(O)Cn2c3ccccc3c3ccccc32)cc1 (configuration not stated)
The z-score of the first is higher: 0.307 for the first, -0.222 for the second.

Compared with `O=[N+]([O-])c1cccc(C(=Nc2ccc(Cl)cc2)NO)c1`, `O=C(/C=C/c1cccc([N+](=O)[O-])c1)NCCSc1ccccc1` is lower in z-score: -0.259 for the first, -0.3 for the second.

Going from `CC(NC(=O)Nc1nnc(C(F)(F)F)s1)N1C(=O)C2C3C=CC(C3)C2C1=O` (configuration not stated) to `C=C(C)CN=C1SC(C(=O)Nc2sc3c(c2C(=O)OC)CCC3)C(N)=C1C(N)=O` (configuration not stated), the z-score rises from 0.0447 to 0.236.

Compared with `CCCCCNc1nc(NCCCO)c(C#N)c2c1CN(C)CC2`, `CCN1CCCC1CNC(=O)CS(=O)(=O)Cc1nc(-c2ccccc2C)oc1C` (configuration not stated) is higher in z-score: -0.528 for the first, 1.21 for the second.

Compared with `CC1CCN(c2ccccc2NC(=O)c2ccc(F)cc2)CC1`, `O=C(c1cc2sccc2n1Cc1ccc(F)cc1)N1CCCc2ccccc21` is higher in z-score: -0.52 for the first, 0.225 for the second.

First: N#C/C(=C\c1ccc(Cl)cc1Cl)c1n[nH]c(Cn2cncn2)n1
Second: OCCCCNCc1ccc(OCc2ccc(Cl)cc2Cl)cc1
The z-score of the first is lower: -1.59 for the first, 1.19 for the second.

First: O=c1cc(NCc2ccco2)c2ccccc2o1
Second: NC(=O)c1cccnc1Nc1ccccc1Cl
The z-score of the first is higher: -0.304 for the first, -0.423 for the second.

Going from `CC1=C(C(=O)OC(C)C)C(c2cccs2)C(C(=O)OC(C)C)=C(C)N1` to `COC(=O)c1cc2sccc2n1CC(=O)N1CCCc2ccccc21`, the z-score rises from -0.281 to 2.64.

Going from `O=C(CSc1cnc2ccccc2n1)NC1CCCC1` to `Cc1oc(-c2ccccc2Cl)nc1CSCC(=O)NC1CCCC1`, the z-score rises from -0.494 to -0.0255.

First: N=c1n(Cc2ccccc2)c2ccccc2n1CC(O)COc1ccccc1 (configuration not stated)
Second: Cc1ccc(Cn2c(=N)n(CC(O)COc3ccccc3)c3ccccc32)cc1 (configuration not stated)
The z-score of the first is lower: 0.257 for the first, 2.98 for the second.

Going from `OC(COc1ccccc1)Cn1c2ccccc2c2ccccc21` (configuration not stated) to `COc1ccccc1OCC(O)Cn1c(=N)n(Cc2ccccc2)c2ccccc21` (configuration not stated), the z-score rises from -0.0732 to 0.691.

Compared with `COc1cc(SC)ccc1C(=O)N(C)Cc1ccccc1`, `COCCNC(=O)c1ccc(C(=O)C(=O)c2ccccc2)cc1` is lower in z-score: 0.253 for the first, -0.189 for the second.

Compared with `CCOC(=O)CSc1ncc(-c2ccccc2)cn1`, `CC(C)=NNc1nc(-c2ccccc2)cs1` is lower in z-score: -0.0802 for the first, -0.203 for the second.

Compared with `CCOC(=O)N1CCN(C(=O)C2CCN(S(=O)(=O)c3ccccc3)CC2)CC1`, `CCOC(=O)N1CCC(NC(=O)c2cc3c(=O)n(C)c4ccccc4c3n2C)CC1` is lower in z-score: -0.151 for the first, -0.597 for the second.

First: CN1CCN(C(=S)Nc2cccc(C(F)(F)F)c2)CC1
Second: CCOC(=O)N1CCN(Cc2nc(N)nc(Nc3ccccc3C)n2)CC1
The z-score of the first is lower: -0.213 for the first, -0.106 for the second.

Going from `Cc1ccccc1C(=O)Oc1ccc(Br)cc1C(=S)N1CCCC1` to `O=C(Oc1ccc(Br)cc1C(=S)N1CCCCC1)c1cc([N+](=O)[O-])cc([N+](=O)[O-])c1`, the z-score rises from -0.342 to 0.762.

First: O=C(c1cc2sccc2n1Cc1ccccc1)N1CCCc2ccccc21
Second: Cc1cc2cc(C)c3nnc(SCC(=O)N4CCc5ccccc54)n3c2cc1C
The z-score of the first is lower: -0.795 for the first, -0.31 for the second.

Going from `CC(C)CCNC(=O)C(c1cccnc1)N(CCc1ccccc1)C(=O)Cn1nnc2ccccc21` (configuration not stated) to `CN(Cc1ccccc1)c1nc2c(c(=O)[nH]c(=O)n2C)n1CCSc1ncccn1`, the z-score rises from 0.555 to 0.672.

First: CC(C)NC(=S)N/N=C/C1=CCC2CC1C2(C)C (configuration not stated)
Second: CC1(C)C2CC=C(/C=N/NC(=O)c3ccc(O)cc3)C1C2 (configuration not stated)
The z-score of the first is lower: -0.69 for the first, -0.0642 for the second.

First: CC1(C)C2CC=C(/C=N/n3cnnc3)C1C2 (configuration not stated)
Second: Cc1ccccc1-c1nc(CN2CCC(C(=O)NCCCN3CC(C)CC(C)C3)CC2)c(C)o1 (configuration not stated)
The z-score of the first is lower: 2 for the first, 2.43 for the second.

Going from `Cc1nc2ccc(S(=O)(=O)NC(C(=O)NCc3ccc4c(c3)OCO4)C(C)C)cc2s1` (configuration not stated) to `CC(C)(C)C(=O)Nc1ccccc1C(=O)OCC(=O)c1ccc2c(c1)OCCO2`, the z-score falls from -0.0773 to -0.731.

First: O=S(=O)(Nc1cccc2nsnc12)c1ccccc1
Second: CC(C)(C)NS(=O)(=O)c1ccc(CCC(=O)Nc2cc(Cl)ccc2Oc2ccccc2)cc1
The z-score of the first is higher: 0.265 for the first, 0.0264 for the second.

Going from `O=C1CCCCC(=O)c2ccccc2N1` to `O=C1CCCc2sccc2N1`, the z-score falls from 2.21 to -0.164.

First: O=C1C(=C(c2ccccc2)c2ccccc2)Nc2ccccc21
Second: OCCCCNCc1ccc(OCc2ccccc2)cc1
The z-score of the first is lower: -1.32 for the first, 0.0747 for the second.

Going from `COc1cc(CNC2CCCCCC2)cc(OC)c1O` to `Cc1ccccc1-c1nc(CN2CCC(C(=O)NCCC3=CCCCC3)CC2)c(C)o1`, the z-score rises from 0.176 to 1.63.

Going from `CCn1c(CNC(=O)c2ccco2)nnc1SCC(=O)Nc1cc(C)c(C)cc1Br` to `Cc1occc1-c1nnc(SCc2cc(=O)n3cc(Br)ccc3n2)n1C`, the z-score rises from -0.121 to 0.0968.

Compared with `COC(=O)c1c(N)c(C#N)c(C)n1-c1ccccc1`, `OCCCCNCc1ccc(OCc2ccccc2Cl)cc1` is higher in z-score: -0.272 for the first, 2.17 for the second.

Going from `Cc1oc(-c2cccc(Cl)c2)nc1CN1CCC(C(=O)NCC2CCCO2)CC1` (configuration not stated) to `Cc1ccccc1-c1nc(CN2CCC(C(=O)NCCCN3CCOCC3)CC2)c(C)o1`, the z-score falls from -0.375 to -0.636.

`Cc1ccccc1-c1nc(CN2CCCC(C(=O)NCCCN3CCOCC3)C2)c(C)o1` (configuration not stated) gave a z-score of -0.359.

For `CSc1nc(-c2ccccc2)[nH]c(=S)c1C(C)=O`, the z-score was 7.43 (active).
`CC(=O)c1c(N2CCCC2)[nH]c(-c2ccccc2)nc1=S` was tested, and the z-score was 14.8 (active).
In the case of `N#Cc1c(N)nc(SCc2ccccc2)c(C#N)c1-c1ccco1`, the z-score is reported as 11.4 (active).
For `O=C(NC(=S)Nc1cccc(Cl)c1N1CCCCC1)c1ccco1`, the z-score was 5.38 (active).
With `O=C(NC(=S)Nc1ccccc1N1CCCCC1)c1ccco1` the z-score was 5.87 (active).
In the case of `O=C(NC(=S)Nc1ccccc1N1CCOCC1)c1cccs1`, the z-score is reported as 4.28 (active).
For `O=C(NC(=S)Nc1ccccc1N1CCOCC1)c1ccco1`, the z-score was 9.71 (active).
With `CC1CCN(c2ccccc2NC(=S)NC(=O)c2ccco2)CC1` the z-score was 3.89 (active).
In the case of `Cc1ccc(OCC(O)Cn2c(=N)n(Cc3ccccc3)c3ccccc32)cc1` (configuration not stated), the z-score is reported as 4.01 (active).
`Cc1c([N+](=O)[O-])cc(C(=O)Oc2ccc(Br)cc2C(=S)N2CCCCC2)cc1[N+](=O)[O-]` was tested, and the z-score was 3.58 (active).
`CCCCCNc1nc(-c2ccccc2)cs1` was tested, and the z-score was 3.86 (active).
For `Cc1ccc2nsnc2c1S(=O)(=O)Nc1cccc2nsnc12`, the z-score was 14.7 (active).
In the case of `CCN1CCCC1CNC(=O)CSCc1nc(-c2ccccc2C)oc1C` (configuration not stated), the z-score is reported as 4.01 (active).
`Cc1oc(-c2cccc(Cl)c2)nc1CN1CCC(C(=O)NCc2ccco2)CC1` was tested, and the z-score was -4.86 (active).
`CCN1CCCC1CNC(=O)C1CCN(Cc2nc(-c3cccc(Br)c3)oc2C)CC1` (configuration not stated) was tested, and the z-score was 4.3 (active).
